# Assay outcomes (PubChem)
# An excerpt weighted towards active compounds, which were near 8.1% of everything screened.
# SW480 rerep – inducers of DNA re-replication in SW480 colon cancer cells | SW480 DNA re-replication, Hoechst DNA content imaging, 48 h | Potency, µM (doses to about 46.1 µM), inactives show top-dose re-replication activation, actives largely listed as activators | 340,000 tested, 1.8% active | AID 624297; note: % of control where 0% means no effect; nearly all actives have a fitted effect of over 55% in size
#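 Per well, 250 cells were exposed to pinned compound for 48 hr. Nuclear DNA was visualised with Hoechst (40 min, 37 C) and total object intensity recorded by fluorescence scanning.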
# KB-3-1 tox – KB-3-1 parental cell cytotoxicity; KB-3-1 viability, CellTiter-Glo ATP luminescence, 72 h; Potency, µM (doses to about 46.1 µM), hits mostly cytotoxic; 400,000 tested, 1.4% active; AID 1347075; note: % is set by controls: 0 for no effect and ±100 for the full control effect; nearly all actives have a fitted effect of over 60% in size
#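 KB-3-1 parental drug-naive adenocarcinoma cells in DMEM/10% FBS, incubated 72 h at 37 C with pin-transferred compounds across a concentration series. Viability by CellTiter-Glo luminescence; concentration-response curves fitted after normalization.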
# ELG1 DNA repair – ELG1-dependent DNA repair inhibition | HEK293T ELG1-luciferase reporter, luminescence, 16 h; DNA damage induced by 5-fluorouridine | Potency, µM (doses to about 46.1 µM), without a hit: at the top dose activity change, negative = inhibition, actives largely listed as inhibitors | 330,000 tested, 2.3% active | AID 504467; note: % is set by controls: 0 for no effect and ±100 for the full control effect; nearly all actives have a fitted effect of over 55% in size
#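 Reporter activity after DNA damage by 5-fluorouridine is monitored. Compound-treated cells incubate 16 hr at 37 °C, then ONE-Glo is added for 30 min before luminescence reading.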
# KB-V1 MDR tox – KB-V1 MDR subline cytotoxicity. KB-V1 MDR cells viability, CellTiter-Glo, 72 h. 400,000 tested, 3.4% active. Potency, µM (top dose mostly 46.1 µM), usual class: cytotoxic; note: % is set by controls: 0 for no effect and ±100 for the full control effect; nearly all actives have a fitted effect of over 60% in size
#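 Luminescent ATP read-out (CellTiter-Glo, 10 min) measures survival of drug-selected KB-V1 MDR cells after 72 h, 37 degrees C compound exposure. Medium: phenol-red-free DMEM, 10% FBS. Values from fitted concentration-response curves.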
# MCF10A rereplic – DNA re-replication induction in MCF 10a cells. MCF 10A DNA re-replication, Hoechst nuclear intensity, 48 h. AID 624296. 350,000 tested, 2.9% active. Potency, µM (top dose mostly 46.1 µM), for inactives: at the top dose activity, positive = re-replication, hits mostly activators; note: % of control where 0% means no effect; nearly all actives have a fitted effect of over 50% in size
# An asterisk follows results filed as active; i = inactive; ? = inconclusive; . = no result shown; [ ] = dose if it differs, or a comment. Calls come from the whole dose curve; as a rule, active = well fitted curve in the direction sought with a large enough effect; inconclusive = small, poorly fitted or top-dose-only effect, or another doubt; inactive = no such curve, though single readings can be large; an effect the other way counts as inactive or inconclusive. Potency is the fitted concentration of half-maximal effect.
SMILES,SW480 rerep,KB-3-1 tox,ELG1 DNA repair,KB-V1 MDR tox,MCF10A rereplic
CCCCCCOC(=O)C[N+](C)(C)CCOC1CC2CCC1(C)C2(C)C (stereo not given),-5.0%,i,?,i,?
CCN(CCCNC(=O)CCCCn1c(=O)[nH]c2ccccc2c1=O)c1ccccc1,7.2%,i,7.5%,i,6.0%
Cc1cc(C(=O)N/N=C/c2ccc(-c3cccc(Br)c3)o2)n[nH]1,20.6µM*,i,-0.6%,i,?
COc1cc(C(=O)COC(=O)c2cc([N+](=O)[O-])ccc2N2CCOCC2)ccc1OC(F)F,-2.0%,20.6µM*,?,?,10.2%
O=C(c1ccc2nc(-c3ccco3)c(-c3ccco3)nc2c1)N1CCN(c2ncccn2)CC1,9.1%,i,?,?,13µM*
CCC1=[N+](CC(=O)c2ccc(C)cc2)CCn2c(C)ccc21,19.2%,18.4µM*,?,i,?
O=C(CN1c2ccccc2Sc2ccccc21)NNC(=O)Nc1ccc(Cl)c(Cl)c1,?,i,-15.8%,i,16.4µM*
C=CCN1C(C(=O)c2ccccc2)=C(OC(=O)COc2ccccc2)c2ccccc2S1(=O)=O,?,?,?,11.6µM*,?
COc1ccccc1C(CNc1ncnc2sc(C)c(C)c12)N(C)C (stereo not given),?,i,-3.5%,i,?
CCOc1ccc(CNC(=O)CCn2c(=O)oc3ccccc32)cc1,4.2%,i,0.5%,23.1µM*,7.3%
COC(=O)c1c(C(=O)OC)c(-c2ccc(C)cc2)n2c1CCC2,-0.2%,i,-18.5%,14.6µM*,-0.5%
CC(C)NC(=O)C1(C)CCCCN1Cc1ccc(OCc2ccccc2)cc1 (stereo not given),.,16.4µM*,.,?,.
CSc1nc2ccccc2cc1/C=C(\C#N)c1ccc(Cl)c(Cl)c1,?,i,7.6%,i,7.31µM*
CC(C)Cc1nnc(NC(=O)CCC(=O)NCCc2ccccc2)s1,-8.4%,i,?,i,-1.0%
Cc1cc(NC(=O)CSc2nc(C(C)C)nc3c2c(=O)n(C)c(=O)n3C)no1,4.2%,i,-20.3%,?,-0.6%
COc1ccccc1NC(=O)c1cc2ccc(O)cc2o/c1=N\O,?,i,-8.7%,i,?
COc1cc(OC)c(OC)cc1CNCC1COc2ccccc2O1 (stereo not given),-4.7%,i,.,i,21.7%
C[C@H](CO)N1C[C@H](C)[C@@H](CN(C)S(=O)(=O)c2ccc(F)cc2)Oc2ccc(NC(=O)Nc3ccccc3)cc2C1=O,2.9%,i,23.1µM*,i,0.6%
O=[N+]([O-])c1ccc(COn2nnc3ccccc32)cc1,5.4%[1.84 µM],i,?,i,-23.5%
O=C1C(Cl)=C(NCc2cccnc2)C(=O)c2ccccc21,?,?,20.6µM*,?,?
CCOC(=O)N1CCN(C(=O)c2cnn3c(C(F)(F)F)cc(-c4cccs4)nc23)CC1,-5.5%,i,6.51µM*,i,-1.0%
NC(=S)NN=C1CCCCCCCCCC1,-4.1%,?,.,?,?
Cc1noc(C)c1COc1ccccc1C(=O)NNC(=O)c1ccccc1F,-5.2%,i,5.2%,?,-2.2%
COc1ccc(-c2nnc(NC(=O)c3ccc(S(=O)(=O)N4CCCc5ccccc54)cc3)o2)cc1,?,?,?,?,-8.0%
CCOC(=O)C1CCN(C(=O)Cn2cccc2C(=O)c2ccccc2)CC1,-3.9%,i,0.0%,20.6µM*,15.5%
SMILES,SW480 rerep,KB-3-1 tox,ELG1 DNA repair,KB-V1 MDR tox,MCF10A rereplic
COc1cccc(/C=C/C(=O)OCC(=O)c2c[nH]c3ccccc23)c1,?,i,?,i,17.2%
COc1ccc(N2CCN(C(=O)c3ccc(COc4ccc([N+](=O)[O-])cc4)o3)CC2)cc1,17.9%,.,20.6µM*,.,?
CN(C)CC(CCCCC(CN(C)C)C(=O)c1ccccc1)C(=O)c1ccccc1 (stereo not given),10.3µM*,?,?,i,?
COc1cc(NC(=O)c2ccc(-c3ccnn3C)c3ccoc23)cc(OC)c1OC,.,i,.,?,.
CCOC(=O)C1(C)Oc2ccc(S(=O)(=O)CC)cc2NC1=O (stereo not given),-0.6%,i,5.8%,i,9.0%
Cc1ccc(NC(=S)N/N=C/c2ccc(Cl)c([N+](=O)[O-])c2)cc1,-6.5%,i,6.4%,i,?
CCn1c(NCc2ccccc2NS(=O)(=O)c2ccc(C)cc2)nc2ccccc21,?,?,-27.5%,?,?
O=C1NC2c3c(Cl)sc(Cl)c3C(=O)C2O1 (stereo not given),?,i,.,?,7.31µM*
CC(=O)c1c(C)oc2ccc(N(C(=O)c3ccncc3)S(=O)(=O)c3ccc(C)cc3C)cc12,.,?,.,23.1µM*,.
Cc1ccc(Cl)cc1N1CCN(C(=O)CSc2ccsc2[N+](=O)[O-])CC1,-5.2%,i,2.8%,5.17µM*,?
Cc1ccc(-n2ncc3c(=O)[nH]c(SCC(=O)N4CCOCC4)nc32)cc1,-5.0%,i,-4.1%,i,25.9µM*
COCCn1c(C)cc(C(=O)COC(=O)c2ccc(Cl)c(S(N)(=O)=O)c2)c1C,-6.3%,i,?,23.1µM*,4.4%
O=C(N/N=C/c1ccc(F)cc1)c1sccc1OCc1ccc(F)cc1,9.2µM*,?,12.8%,7.31µM*,7.31µM*
OCC1O[C@@H](O[C@@H]2C(CO)OC(O)C(O)C2O)C(O)C(O)C1O (stereo not given in full),-4.4%,.,.,.,0.7%
COc1cc(C(=O)OCC(=O)NC2CCCC2)cc(NC(=O)c2ccco2)c1OC,-10.1%,i,?,4.61µM*,1.9%
CC1(C(=O)Nc2ccc3ccccc3c2)CC1(Br)Br (stereo not given),-1.1%,i,?,i,-1.0%
CCc1cc2c(NCC3CCCO3)ncnc2s1 (stereo not given),2.0%,?,?,16.4µM*,17.0%
Cc1nn(C)c2c1c(C(F)(F)F)cc(=O)n2Cc1cccc(Br)c1,.,i,.,i,.
COc1ccccc1S(=O)(=O)Cc1ccc(C(=O)NCc2ccc(Cl)cc2)o1,.,i,.,i,.
O=C(Cn1c2ccccc2c(=O)c2ccccc21)Nc1cccc(F)c1,18.4µM*,i,4.3%,i,11.6µM*
O=C(CSc1ccc(Cl)cc1)N1CCN(c2ncc(C(F)(F)F)cc2Cl)CC1,20.1%,i,-21.7%,14.6µM*,?
O=C(/C=C/c1ccco1)Nc1nc(-c2ccccn2)cs1,?,i,?,i,136.7%
O=C(NCC1CCCO1)C(=O)N/N=C/c1cc(Cl)ccc1O (stereo not given),14.6µM*,i,?,i,6.7%
COc1cccc(C=NNC(=O)C(C)SC(C)C(=O)NN=Cc2cccc(OC)c2)c1 (stereo not given),14.9%,i,.,i,-23.7%
CCN(CC)S(=O)(=O)c1cccc(C(=O)NCC2CCCCC2)c1,-1.1%,?,-20.3%,11.6µM*,6.8%
CCN(CC)C(=O)N1c2ccccc2C=Cc2ccccc21,6.9%,3.66µM*,0.0%,?,?
CN(Cc1cccs1)C(=O)Cn1cnc2cc([N+](=O)[O-])ccc2c1=O,-13.3%,i,1.0%,i,0.82µM*
